High-throughput results (PubChem BioAssay)
An excerpt weighted towards active compounds, which were near 3.9% of everything screened.
SARS 3CLpro inh – SARS-CoV 3CLpro protease inhibition; actives 0.14% (n = 290,000); inhibition, % at 6 µM; recombinant SARS-CoV 3CLpro, quenched FRET peptide cleavage; P0C6X7; in the data active = inhibition above about 12%
PrPC surface inh – inhibitors of human cell surface prion protein PrPC | actives 0.43% (n = 370,000) | AID 720596 | TR-FRET read-out | P04156 | inhibition, % at 13.8 µM; in the data active = inhibition above about 24%; also: 0% = median of the test wells and 100% = reference compound wells
Vc quorum ag – quorum light induction in luxS cqsA deficient V. cholerae. activation, % at 18.7 µM. V. cholerae BH1578 lux reporter, luminescence, 6 h. AID 588436. actives 0.16% (n = 350,000); in the data active = activation mostly above about 9.7%, no sharp cut-off
GDH-TPI inh – inhibits GDH-TPI coupling enzymes, artifact for Mtb FBA screen | GDH-TPI coupled enzyme counterscreen, NADH absorbance | inhibition, % at 4.8 µM | actives 1.2% (n = 360,000) | AID 588335; in the data active = inhibition above about 30%;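 also: 0% = DMSO wells and 100% = wells lacking the enzyme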
Mtb FBA inh – inhibitors of M. tuberculosis fructose-bisphosphate aldolase; AID 588726; actives 2.3% (n = 360,000); purified M. tuberculosis FBA, fluorescence read-out; inhibition, % at 1 µM; in the data active = inhibition above about 27%;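 also: 0% = vehicle and 100% = reference inhibitor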
Target sequence (P9WQA3 whole entry, looked up): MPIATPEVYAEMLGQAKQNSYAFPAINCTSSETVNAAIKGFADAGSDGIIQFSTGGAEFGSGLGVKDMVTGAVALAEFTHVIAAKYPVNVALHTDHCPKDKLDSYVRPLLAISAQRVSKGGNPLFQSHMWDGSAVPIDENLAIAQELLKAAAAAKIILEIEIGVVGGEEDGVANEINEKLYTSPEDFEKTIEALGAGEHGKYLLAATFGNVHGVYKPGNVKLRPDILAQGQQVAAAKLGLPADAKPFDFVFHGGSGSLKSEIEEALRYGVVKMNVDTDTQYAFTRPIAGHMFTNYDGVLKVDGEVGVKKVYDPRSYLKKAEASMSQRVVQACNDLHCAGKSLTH
The depositor's hits bear a star; i = inactive; · = not tested or not shown; + = active, no number.

SMILES	SARS 3CLpro inh	PrPC surface inh	Vc quorum ag	GDH-TPI inh	Mtb FBA inh
O=C(CCN1C(=O)C2C3C=CC(C3)C2C1=O)NC1CCCc2ccccc21 (stereo unspecified)	-1.0	0.0	66.5*	-11.5	5.1
COc1cc(/C=N/N=C(\N)c2nonc2N)ccc1O	-11.8	-9.4	1.0	17.6	-3.5
COc1ccc(S(=O)(=O)N(C)C[C@@H]2OCCCC[C@@H](C)Oc3ccc(NS(=O)(=O)c4cccs4)cc3C(=O)N([C@H](C)CO)C[C@@H]2C)cc1	·	0.1	-2.1	1.0	-1.2
CCOC(=O)N1CCC(Nc2c(-c3ccc(C)c(C)c3)c(=O)c2=O)CC1	-0.1	-9.9	2.6	33.0*	-7.5
C=CCn1c(-c2ccc(OC)cc2)nc2nc3ccccc3nc21	0.1	-26.4	·	30.6	144.2*
COc1ccc(-c2cc(=O)c3cc(OC)ccc3[nH]2)cc1	1.6	·	i	3.4	75.8*
C=C(C)Cn1c2ccc(NC(=O)NCCc3ccccc3)cc2c(=O)n1C	·	0.0	-0.4	-4.5	170.0*
Cc1cc(C(=O)CSc2nncs2)c(C)n1-c1c(C)n(C)n(-c2ccccc2)c1=O	-1.5	-6.7	i	11.7	2.1
COC(=O)Nc1ccc(S(=O)(=O)N2CCCCC2C(=O)O)cc1 (stereo unspecified)	0.7	4.1	-0.4	-9.7	-7.0
COc1c(C=O)c2c(c(OC)c1OC)-c1ccc(OC)c(=O)cc1C(NC(C)=O)CC2 (stereo unspecified)	·	7.4	-1.0	31.9*	1.1
O=C(N/N=C/c1cccc(O)c1)c1ccccc1O	-3.1	-8.4	i	15.9	-2.0
O=C1c2ccccc2NC2(CCCC2)N1NS(=O)(=O)c1ccccc1	-0.2	-1.8	-0.2	7.6	22.3
COc1ccc(-c2[nH]c(-c3ccc4c(c3)OCO4)nc2-c2ccccc2)cc1	-0.2	22.1	i	9.4	80.3*
CCCCn1c(=O)[nH]c(=O)c2c(C(=O)OCC)cc(-c3ccc(OC(F)F)cc3)nc21	0.8	-1.9	-0.2	-1.9	16.9
CCC(=O)Nc1nnc(/C=C/c2ccc(OC)cc2)s1	-2.8	1.8	-0.4	43.4*	-12.3
COc1ccc(/C=N/Nc2nc(=O)[nH]nc2C)cc1OC	3.0	-0.2	-0.2	47.7*	3.0
COC(=O)C(C(=O)OC)=C(/C=C/N(C)C)N(C)C	1.0	-4.9	-0.4	37.6*	-6.0
CCOc1cc(/C=N/NC(=O)c2ccc(N(C)S(=O)(=O)c3ccccc3)cc2)ccc1OC	-9.8	0.7	-0.4	41.8*	0.6
C=CCn1c(=NC(=O)c2cccs2)sc2cccc(OC)c21	-7.0	-3.8	2.0	22.1	9.9
c1ccc(CN2c3ccccc3-c3nc4ccccc4n3C2c2ccccn2)cc1 (stereo unspecified)	1.8	11.1	-0.3	5.2	121.0*
COc1ccc(-n2c(SCC(=O)Nc3nccs3)nc3sc4c(c3c2=O)CCN(C)C4)cc1	2.5	-4.2	·	31.9*	3.3
COc1cc(/C=N/Nc2ncc(C(F)(F)F)cc2Cl)cc(OC)c1O	-2.3	-7.7	-0.1	16.7	-7.5
Cc1cc(=O)oc2c3c(cc(OCC(=O)NCC4CCC(C(=O)O)CC4)c12)OC(C)(C)CC3 (stereo unspecified)	1.2	2.0	-0.4	16.7	+
COc1ccc(C(=O)N/N=C/c2ccc(OC)c(CSc3ccccn3)c2)cc1	3.0	6.8	i	11.7	0.2
CC(NC(=O)/C(C#N)=C/c1ccc(OCC(=O)O)cc1)c1ccccc1 (stereo unspecified)	1.4	-12.0	-0.3	37.1*	-2.1
SMILES	SARS 3CLpro inh	PrPC surface inh	Vc quorum ag	GDH-TPI inh	Mtb FBA inh
Cc1ccc(/C=C(\C#N)C(=O)Nc2c(C)cccc2C)s1	2.4	-6.2	i	45.0*	2.6
COC(=O)c1ccc(S(=O)(=O)N2CCCCCC2)cc1	0.1	8.9	i	46.6*	-5.4
CCC(C)NC(=O)c1cc2c(=O)n3ccccc3nc2s1 (stereo unspecified)	-2.2	-15.8	i	17.1	+
CO[C@@]12[C@@H]3N[C@@H]3CN1C1=C(C(=O)C(N)=C(C)C1=O)[C@@H]2COC(N)=O	·	-6.3	i	21.6	-1.1
O=C(NCc1ccccc1)c1c[nH]c2ccc(F)cc2c1=O	-3.9	12.4	-0.7	5.5	-0.6
O=C(c1ccc2c3n(nc2c1)-c1ccccc1CO3)N1CCCCC1	·	-14.0	i	9.7	2.3
Cc1nccc(-c2sc(-c3cccs3)nc2C)n1	1.3	-18.0	-0.7	26.0	+
O=C(NCCc1cccnc1)C1CCC(=O)N(Cc2ccc(Cl)cc2)C1 (stereo unspecified)	4.1	8.7	-0.3	7.8	2.0
CCOC(=O)c1cc2c(=O)n3cccc(C)c3nc2n(C)c1=N	-3.0	·	·	·	·
Cc1ccc2nc(-c3ccc(NC(=O)COCC(=O)O)cc3)sc2c1	3.3	4.4	-1.1	24.5	136.4*
CC(=O)c1ccc(N2CCN(C(=O)c3cc(-c4cccnc4)nc4ccc(Br)cc34)CC2)cc1	-3.2	3.1	-0.1	46.3*	0.8
COc1ccc(-c2[nH]c(-c3ccc(C(=O)O)cc3)nc2-c2ccccc2)cc1	3.2	9.5	-0.2	11.1	+
COc1cc(/C=N/n2nnnc2N)ccc1OC(C)=O	6.4	-3.9	240.3*	8.6	3.5
COc1ccc(NC(=O)COc2ccccc2C)cc1S(=O)(=O)N1CCCCC1	·	3.9	-0.9	3.2	1.8
COc1cccc(NC(=O)COC(=O)c2cc(=O)c3ccccc3o2)c1	·	7.8	-1.7	1.1	4.3
Cc1ccccc1NC(=O)O[C@H]1CC[C@@]23CCCN2C(=O)CCC[C@H]3[C@H]1C	·	-7.5	·	·	·
CC[C@@H](C(=O)[C@@H](C)[C@@H](O)[C@H](C)[C@@H]1O[C@@H]([C@@H](CC)C(=O)O)CC[C@@H]1C)[C@H]1O[C@]2(C=C[C@@H](O)[C@]3(CC[C@@](C)([C@H]4CC[C@](O)(CC)[C@H](C)O4)O3)O2)[C@H](C)C[C@@H]1C	·	70.5*	i	-1.4	-0.8
COC(=O)Nc1nnc(/C=C/c2ccccc2)s1	-2.6	-8.7	-0.4	24.3	+
COc1cc2c(cc1OC)n(CC(=O)NC1CCCCCC1)n1c(C)cc(=O)nc21	-4.5	4.5	i	12.0	113.4*
CNC(=O)c1cc2ccc(OC)cc2oc1=O	2.1	-8.0	-0.9	29.9	+
CC(=O)Nc1ccc(S(=O)(=O)Nc2cc(C)cn(Cc3ccccc3)c2=O)cc1	7.3	·	-0.3	8.3	69.6*
Cc1cc(=O)oc2c3c(cc(OCC(=O)NCc4cccnc4)c12)OC(C)(C)CC3	-1.8	2.6	-0.4	21.6	+
CCn1cc(-c2cc(C(=O)O)c3ccccc3n2)c(C)n1	-1.0	6.6	-0.3	8.4	130.2*
COc1ccccc1/C=C/c1nc(S(=O)(=O)c2ccccc2)c(N(C)C)o1	2.5	-2.8	i	16.9	6.5
CCOC(=O)c1sc(=S)n(-c2ccccc2OC)c1N	-2.8	-14.1	i	14.9	-3.1
SMILES	SARS 3CLpro inh	PrPC surface inh	Vc quorum ag	GDH-TPI inh	Mtb FBA inh
Cc1c(OC(C)C(=O)N2C[C@H]3C[C@@H](C2)c2cccc(=O)n2C3)ccc2c3c(c(=O)oc12)CCC3 (stereo partly specified)	0.7	-9.3	-0.6	5.9	9.1
Cc1cc(OCC(=O)NCc2cccnc2)c2c(C)c(Cc3ccccc3)c(=O)oc2c1	0.7	0.9	-0.4	0.4	12.1
COc1ccc(Br)cc1C=NNS(=O)(=O)c1ccc(C)cc1	·	11.6	i	7.6	-0.6
COC(=O)[C@@]12C[C@@H](CC(=O)NCc3ccc(C)o3)C(=O)N(Cc3ccccc3)C1=CCC(C)(C)C2	·	1.8	·	·	·
CSc1cccc(N2CC(C(=O)N3CCN(S(=O)(=O)c4ccccc4Cl)CC3)CC2=O)c1 (stereo unspecified)	·	1.7	i	2.2	2.5
O=C(NCc1ccccc1)C(c1ccccc1)n1c(-c2ccccn2)nc2ccccc21 (stereo unspecified)	·	9.3	·	·	·
